# Measured values taken from PubChem BioAssay AID504834 (National Center for Advancing Translational Sciences (NCATS), 2011).
# Several values for one entry are separate records, joined by “and”; a condition that tells them apart may be missing. Equal values may be shown once. The whole screen tested about 320,000 compounds, of which about 22,000 (6.9%) were called active. Roughly 27% stayed inconclusive and do not appear here. The list comes from a sample in which actives are over-represented; it also holds similar structures and randomly drawn compounds. A number with no mark means an inactive call. Calls follow the shape of the dose curve; as a rule, active = well fitted inhibition curve with a large enough effect; inconclusive = small, poorly fitted or top-dose-only effect, or another doubt; inactive = no such curve, though single readings can be large or run the other way.
# Test: Primary qHTS for delayed death inhibitors of the malarial parasite plastid, 96 hour incubation
# Conditions: P. falciparum luciferase reporter growth; series mostly up to 28.7 µM; activity change, negative = inhibition: at the top concentration
# Excerpt: The goal of this screen is to discover new antimalarial compounds that act by inhibiting the development of the apicoplast in the malarial parasite Plasmodium falciparum. The biochemical processes that make this organelle essential for erythrocytic stage parasites are not well understood. However, antibiotics such as azithromycin and tetracycline, which target the apicoplast translational machinery, have a potent antimalarial effect.
# We have developed a cell-based assay that measures parasite growth based on the expression of an integrated copy of a firefly luciferase reporter. To detect small molecules that cause this "delayed death" phenotype, erythrocytes infected with the luciferase-expressing parasites were incubated with compounds for either one or two generations, corresponding to 48 and 96 hours, respectively. Compounds that inhibit parasite growth in the second generation, but not the first, should be enriched in antimalarials that target the apicoplast. Growth inhibition is detected by a decrease in luciferase activity.
# Assay Provider: David Fidock and Eric Ekland, Columbia University
# Keywords: NIH Roadmap, MLPCN, MLI, MLSMR, qHTS, NCGC, qHTS, malaria, luciferase, viability
# Four microliters of infected erythrocytes (2% hematocrit, 0.05% parasitemia final concentration) in culture medium were dispensed and the plates incubated for 96 hours at 37 C in 5% CO2. Two microliters of luciferase detection reagent was added and luminescence was detected by a ViewLux (PerkinElmer) reader.
# % is scaled to controls: 0 for no effect and ±100 for the full control effect; potency is read from the fitted curve at half-maximal effect.
SMILES,"activity change, negative = inhibition",Potency
O=C1CCC(=O)N(c2ccccc2)N1,11.7%,
COc1ccc(NCCc2ccccn2)cc1,30.7%,
O=C(Nc1ccccc1-c1nnn(CC(=O)N2CCN(c3ccccc3)CC2)n1)c1cccs1,,9.28 µM (active)
c1ccc(-c2cc(N3CCCCC3)c3ccccc3n2)cc1,,9.28 µM (active)
Cc1cc(C)nc(SCc2ccccc2C#N)n1,103%,
O=C(O)/C=C/c1ccc(OCCCF)cc1,18%,
Cc1ccc2c(c1)C(c1ccccc1)N(C(=O)c1ccc(F)cc1)CC(=O)N2 (configuration not stated),24.6%,
CC(C)C(=O)Nc1ccc2c(c1)oc1ccccc12,-9.01%,
COc1ccccc1C(=O)NC(=O)COC(=O)c1ccco1,53.6%,
Cc1ccc2occ(/C=N/NC(=O)c3ccccc3C)c(=O)c2c1,,11.7 µM (active)
COC(=O)c1sc(N2CCN(Cc3ccccc3)CC2)nc1N,28.7%,
O=c1cc(Cl)c2ccccc2n1-c1ccccc1,0.294%,
CCOC(=O)c1[nH]c2c(c1C)C(=O)CC(c1ccc(N(C)C)cc1)C2 (configuration not stated),1.58%,
CSC1=N/C(=C\C=C\c2cccs2)C(=O)S1,,5.22 µM (active)
N=c1c2c3c(sc2ncn1N)CCCC3,-21.6%,
CCOC(=O)C1(CCOC)CCN(Cc2cc3ccccc3s2)CC1,-25.4%,
Cc1cc(C(=O)NC2CCN(Cc3ccccc3)CC2)n[nH]1,57.9%,
Cc1ccc(C)c(SCc2nc3sc(C(=O)O)c(C)c3c(=O)[nH]2)c1,15.7%,
Cc1ccc(NS(=O)(=O)c2ccc(C(=O)NCCCN3CCOCC3)cc2)cc1,3.25%,
O=C(Nc1ccc(F)cc1)N1CCCC(c2nc3c(nnn3Cc3ccccc3Cl)c(=O)[nH]2)C1 (configuration not stated),16.6%,
N#Cc1ccccc1NC(=O)c1ccc2c(c1)OCO2,26.6%,
CN(CC(=O)NCc1ccncc1)S(=O)(=O)c1ccc(Br)cc1,-17.6%,
CN(C)CCCNC(=S)N1CCC(c2nc3ccccc3[nH]2)CC1,0%,
CN1C(C(=O)NCc2ccco2)CC2Cn3c(nc4ccccc43)C21 (configuration not stated),51.3%,
Cc1cccc(-c2c(NC(=O)c3ccco3)oc3ccc(Cl)cc3c2=O)c1,2.39%,
CCCCN(CCCC)CCC(O)c1cc2c(Cl)cc(Cl)cc2c2cc(C(F)(F)F)ccc12 (configuration not stated),,2.6 nM (active) and 2.9 nM (active)

SMILES,"activity change, negative = inhibition",Potency
Cc1ccc(OCCNC(=O)CNC(=O)c2ccc(C)c(C)c2)cc1,15.4%,
CC(=C/c1ccccc1)/C=N/NC(=O)c1cc(C)oc1C,,9.28 µM (active)
CCOC(=O)N1CCN(C(=O)c2ccc(S(=O)(=O)Nc3cccc(C(F)(F)F)c3)cc2)CC1,-11%,
Cc1ccc(S(=O)(=O)N2CCCCC2)cc1C(=O)N(C)CC(=O)Nc1cccc(F)c1,-27.7%,
Cc1ccc(Cl)c(NC(=O)CN2CCN(C=O)CC2)c1,23.5%,
COc1c(O)ccc2c1CN1CCc3cc4c(cc3C1C2)OCO4 (configuration not stated),,3.29 µM (active)
O=C(CN1C(=O)c2cccc3cccc1c23)Nc1ccccc1,6.14%,
S=C(NCCc1ccccc1)NCC1CCCO1 (configuration not stated),8.12%,
COc1cccc(N2CC(C(=O)NCc3n[nH]c(=O)c4ccccc34)CC2=O)c1 (configuration not stated),0.0788%,
CC(C)=CCCC(C)CN1CCC(n2nccc2NC(=O)c2ccccc2)CC1 (configuration not stated),,14.7 µM (active)
Cc1cc(NC(=O)CN2CCC(O)(c3cccc(F)c3)CC2)no1,0%,
O=C(c1cc2nc(-c3ccccc3)cc(-c3ccccc3)n2n1)N1CCC2(CC1)OCCO2,-23.6%,
Cc1sc2nc(CSCC(=O)NC3CCCCC3)[nH]c(=O)c2c1C,-4.04%,
CCOc1ccc(N(C(=O)c2snc(C(N)=O)c2N)C(C(=O)NCC2CCCO2)c2c[nH]c3ccccc23)cc1 (configuration not stated),2%,
COc1ccc(-c2cc(C(=O)N(C)CC(=O)Nc3ccccc3Cl)c3ccccc3n2)cc1OC,,9.28 µM (active)
CCC(C)N(C)C1CCN(C(=S)Nc2ccc(OC)cc2)CC1 (configuration not stated),-7.01%,
O=C(COC(=O)/C=C/c1cccs1)NC1CCCCC1,15.1%,
COc1cccc(NC(=O)CN2CCN(c3nc(-c4cccc(OC)c4)cs3)CC2)c1,-2.14%,
O=C(COc1ccccc1[N+](=O)[O-])N/N=C/c1ccc[nH]1,31.6%,
O=C(NC1CCCC1)C(c1ccc(Cl)cc1)N(C(=O)c1csnn1)C1CC1 (configuration not stated),-3%,
CCc1ccc(C(CNc2nc(C(F)(F)F)nc3ccccc23)N(C)C)cc1 (configuration not stated),,11.7 µM (active)
CN(CC(=O)NCCc1ccccn1)S(=O)(=O)c1ccc(Cl)cc1,10%,
COc1cc(C(=O)NCC(=O)N2CC=C(c3ccccc3)CC2)cc(OC)c1OC,-7.67%,
O=C(CCCN1C(=O)/C(=C/c2ccccc2)SC1=S)Nc1ccc(O)cc1,-3.08% [at 5.75 µM],
CCN(CC)CCC(c1cc(OC)c(OC)c(OC)c1)c1c(OC)cc(OC)c2c(-c3ccccc3)cc(=O)oc12 (configuration not stated),,2.94 µM (active)
COc1ccc(-c2nnc(SCC(=O)c3cccs3)o2)c(OC)c1,7.45%,
